Source: PubChem BioAssay
Shown are actives, neighbours in structure and some others; about 3.6% of the full set was active somewhere.
NadD block: inhibitors of S. aureus NadD, primary screen, biochemical, colorimetric, uHTS; purified NadD enzyme, colorimetric absorbance read-out; inhibition, % at 20 µM; actives 0.78% (n = 360,000); in the data active = inhibition above about 26%
CendR NRP1 mod: modulators of CendR peptide binding to NRP-1, primary screen, biochemical, fluorescence polarization, uHTS. Neuropilin-1 (Homo sapiens), O14786. FAM-RPARPAR peptide binding to NRP-1. inhibition, % at 25 µM. actives 0.85% (n = 360,000). AID 602438, 2012;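 active = inhibition or corrected inhibition above about 18%, plus a signal ratio from 0.5 to 1.5, limit read from the data, passing the limit was not always enough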
Myeloid diff 2: induction of myeloid progenitor differentiation, primary screen, cell-based, flow cytometry, MLPCN library | ER-HoxA9 myeloid progenitors, lysozyme-GFP differentiation | calls only at 10 µM | actives 1% (n = 360,000) | AID 624256, 2012;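 active = normalized GFP-positive differentiation at or above the plate's own cutoff, the solvent-only control mean plus 3 SD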;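 note: cells exposed to compound for four days before flow analysis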
CRFBP-R2 block: antagonists of CRF-BP/CRF-R2 complex, primary screen, cell-based, HEK293, calcium dye fluorescence, uHTS | actives 0.59% (n = 350,000) | AID 588475, 2011 | inhibition, % at 11.8 µM | CRF-induced calcium fluorescence;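 active = inhibition of the ligand-induced calcium signal above about 50% at the single tested concentration, limit read from the data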
FAS-TE inh: FAS thioesterase domain inhibitors, primary screen, biochemical, fluorescence intensity, uHTS; recombinant FAS-TE, OMFH fluorogenic substrate, fluorescence endpoint; inhibition, % at 15 µM; actives 0.67% (n = 360,000);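 active = compounds whose normalised, plate-corrected inhibition of enzyme fluorescence in the single-dose primary screen is 50% or more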;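 note: 0% = DMSO with enzyme and 100% = substrate without enzyme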
Myeloid diff: inducers of myeloid progenitor differentiation, confirmation, cell-based, GFP/Mac1 flow cytometry, cherry pick 01 | shares compounds with Myeloid diff 2 | AID 651706, 2012 | ER-HoxA9 myeloid progenitors, GFP/Mac1 double-positive flow | calls only | actives 2% (n = 2,300);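 active = share of green or green-and-red cells above 9 and 9% in run 1 or 4 and 3% in run 2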
GFP autofluor: compound fluorescence in myeloid differentiation counter-screen; shares compounds with Myeloid diff 2; AID 651707; ER-HoxA9 myeloid progenitors, no estrogen, GFP autofluorescence flow cytometry; vehicle wells 0%, positive control 100%; fluorescence response, % (concentration not given with the values); actives 7.4% (n = 2,300);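 active = over 5% cells positive for green fluorescent reporter, or over 2% positive for both it and APC stain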;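 note: range taken on the double positive population between DMSO and positive control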
The depositor's hits bear a star; i = inactive; . = no result shown; + = active, no number.

SMILES	NadD block	CendR NRP1 mod	Myeloid diff 2	CRFBP-R2 block	FAS-TE inh	Myeloid diff	GFP autofluor
Cc1ccc(C)c(N2CCN(C(C(=O)NC3CCCC3)C(C)C)CC2)c1 (stereo not given)	.	-1	i	.	.	.	.
CNc1cncc(-c2ccc(OC)c(OC)c2)n1	-4	14	i	.	-7	.	.
CN(C)c1ccc(C=NN2C(=O)CSC2=S)c(Cl)c1	26	-226	+	40	-38	i	0
O=C(Nc1ccccc1Cl)Nc1ccnn1C1CCN(C(=O)C2CCOC2)CC1 (stereo not given)	-2	-2	i	8	-6	.	.
Cc1ccc(CNC(=O)c2ccc(N3CCC4(CC3)CC(c3cccc(Br)c3)=NO4)c(NC(=O)c3ccccc3)c2)cc1	24	-2	i	5	21	.	.
Fc1ccc(-c2nc3ccc(Br)cn3c2Cc2cccc(F)c2)cc1	7	-19	i	.	-4	.	.
Cn1cnc([N+](=O)[O-])c1Oc1cccc2ccccc12	-2	7	i	19	-1	.	.
Cn1c(C(=O)NCC2CCCO2)cc2c(=O)[nH]c3ccccc3c21 (stereo not given)	3	-3	i	-19	-3	i	1
COc1ccc(CN2C[C@@H](CO)O[C@@H](n3cnc4c(N5CCN(c6ccccc6)CC5)ncnc43)C2)cc1	-5	4	i	.	6	.	.
CN(Cc1ccccc1)C(=O)c1ccc(NC(=O)Cc2cccc(NC(=O)C3CCN(C(=O)C4CC4)CC3)c2)cc1	-1	7	i	6	-9	.	.
Cc1cccc(N2CCN(C(=O)c3ccc4c(c3)OCCO4)CC2)c1C	0	11	+	-2	8	+	0
Oc1ccc2ccccc2c1C=Nc1ccccc1Br	2	126	i	20	5	i	0
CC(=O)NCC(=O)NNC1CC(=O)N(c2cccc(Cl)c2)C1=O (stereo not given)	-15	8	i	12	0	.	.
CC1=NN(c2ccccc2)C(=O)C1C=Nc1ccccc1O (stereo not given)	-6	-5	+	-11	5	i	1
COc1ccc(CN2C(=O)NC(C)(c3ccc(C)cc3)C2=O)cc1F (stereo not given)	-4	-21	i	1	-1	.	.
CCC(C(=O)NC(C)(C)C)n1c(C(c2ccccc2)c2ccccc2)nc2ccccc21 (stereo not given)	.	-1	i	.	.	.	.
Cc1ccccc1-n1nc2c(c1NC(=O)C1CC1)CS(=O)(=O)C2	0	11	i	-13	-9	.	.
Cn1c(-c2cccs2)[n+](C)c2ccccc21	0	-3	i	3	-6	i	0
CC1=C(C#N)C(=O)NC1(C)O (stereo not given)	-3	12	i	12	-10	.	.
Cc1cc(-c2csc(NC(=O)c3ccc(=O)n(C)n3)n2)c(C)n1CC1CCCO1 (stereo not given)	18	1	i	7	-8	.	.
Cc1cc(C)c(O)c(-c2n[nH]c3c2C(c2cccc(O)c2)N(Cc2ccco2)C3=O)c1 (stereo not given)	-2	-8	i	-10	3	.	.
COc1ccccc1NC(=O)Nc1sccc1-c1nc2ccccc2s1	18	-78	+	-8	21	i	0
CCCc1[nH]n(-c2ccc(F)cc2)c(=O)c1C=NCC1CCCO1 (stereo not given)	3	-5	i	-7	-7	.	.
C[C@H](CO)N1C[C@H](C)[C@@H](CN(C)C(=O)OCc2ccccc2)OCc2cn(nn2)CCCC1=O	7	-2	i	-7	-6	.	.
COC(=O)c1ccc(OC)c(CN2CCCN(Cc3cc(C)ccc3C)S2(=O)=O)c1	-9	2	i	10	26	.	.
O=C(Nc1ccc(F)c(Cl)c1)c1cc(C2CCCCN2C(=O)c2ccccc2)on1 (stereo not given)	-5	-18	i	.	19	.	.
COc1ccc(NC(=O)C(=O)NCC(c2ccco2)N2CCc3ccccc3C2)cc1OC (stereo not given)	-2	-1	i	1	13	.	.
CCOc1ccc(OCCC(=O)OCC(=O)NCCc2ccc(S(N)(=O)=O)cc2)cc1	-6	10	i	14	-10	.	.
